Measured values published in PubChem BioAssay AID1347418 (Sanford-Burnham Center for Chemical Genomics, 2020).
About 750 (58%) of roughly 1,300 compounds were called active. Some of the results follow. A number with no mark means an inactive call.

target: Sulfhydryl oxidase 1 (Homo sapiens) (UniProt O00391); assay: QSOX1 enzyme inhibitors, primary screen, biochemical, ROS-Glo H2O2 luminescence, HTS (AID 1347418); settings: recombinant QSOX1, ROS-Glo H2O2 luminescence; at 12.5 µM; active compounds read high; active = any value above zero
Sequence (O00391 whole entry, looked up): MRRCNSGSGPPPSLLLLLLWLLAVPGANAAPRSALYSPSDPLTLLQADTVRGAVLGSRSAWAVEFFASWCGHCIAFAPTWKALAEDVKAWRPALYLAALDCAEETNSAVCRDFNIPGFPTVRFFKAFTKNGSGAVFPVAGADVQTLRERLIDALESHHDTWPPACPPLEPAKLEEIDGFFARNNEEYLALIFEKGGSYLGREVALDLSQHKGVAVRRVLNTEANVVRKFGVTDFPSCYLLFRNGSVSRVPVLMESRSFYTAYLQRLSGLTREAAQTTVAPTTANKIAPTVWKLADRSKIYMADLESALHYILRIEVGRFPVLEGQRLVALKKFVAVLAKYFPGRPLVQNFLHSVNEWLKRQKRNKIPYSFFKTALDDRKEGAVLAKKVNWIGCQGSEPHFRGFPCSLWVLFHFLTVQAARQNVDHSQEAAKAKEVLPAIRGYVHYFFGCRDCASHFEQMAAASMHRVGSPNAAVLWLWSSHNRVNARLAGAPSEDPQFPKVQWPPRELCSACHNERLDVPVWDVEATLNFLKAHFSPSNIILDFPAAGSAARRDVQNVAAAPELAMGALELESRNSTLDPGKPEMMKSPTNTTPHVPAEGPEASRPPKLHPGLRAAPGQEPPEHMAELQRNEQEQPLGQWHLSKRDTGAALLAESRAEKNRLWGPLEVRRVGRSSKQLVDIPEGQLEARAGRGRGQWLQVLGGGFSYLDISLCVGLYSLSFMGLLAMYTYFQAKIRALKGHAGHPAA

| SMILES | inhibition |
| --- | --- |
| CC(C)(C)c1ccc(S(=O)(=O)/C=C/C#N)cc1 | 1.2% (active) |
| N=C(N)c1ccc(N)cc1 | 5.7% (active) |
| Nc1ncnc2nc(-c3ccc(N4CCOCC4)nc3)cc(-c3cccc(Br)c3)c12 | 10% (active) |
| CC1CNCCN1S(=O)(=O)c1cccc2cnccc12 (stereo unspecified) | 10.4% (active) |
| COCC(=O)O[C@]1(CCN(C)CCCc2nc3ccccc3[nH]2)CCc2cc(F)ccc2[C@@H]1C(C)C | -5.7% |
| NCCNC(=O)c1ncsc1-c1cccc(F)c1 | 0.5% (active) |
| NS(=O)(=O)C1=[C+]C=[C+]c2c1c([N+](=O)[O-])cc1nc([O-])c([O-])nc21 | -4.9% |
| CNCC(O)c1ccc(O)c(O)c1 (stereo unspecified) | 2.8% (active) |
| O=C(O)CC1CCCc2ccccc2C1O (stereo unspecified) | -2.6% |
| O=c1c(-c2ccc(O)cc2)coc2cc(O)ccc12 | 7.6% (active) |
| Cc1ccc(Cl)c(Nc2ccccc2C(=O)O)c1Cl | 6.2% (active) |
| Cc1ccc(S(=O)(=O)N[C@@H](Cc2ccccc2)C(=O)CCl)cc1 | -8.2% |
| NCC1OC(O[C@@H]2[C@H](O)C(OC3C(O)C(N)CC(N)C3OC3OC(CO)C(O)C(O)C3N)O[C@@H]2CO)C(N)C(O)C1O (stereo partly specified) | -3.5% |
| Cc1cccc(C)c1OCC(N)C(C)C (stereo unspecified) | 4.5% (active) |
| NC(N)=N[C@@H](CCC(=O)O)C(=O)O | 0.9% (active) |
| COC(=O)[C@@H]1[C@H]2C[C@H]3c4[nH]c5ccccc5c4CCN3C[C@@H]2CC[C@@H]1O | 1.4% (active) |
| NC(Cc1ccc(Cl)cc1)C(=O)O (stereo unspecified) | -3.4% |
| N#Cc1cc2nc(O)c(O)nc2cc1[N+](=O)[O-] | 0.9% (active) |
| O=C(O)c1cccnc1C(=O)O | -3% |
| CC(C)(C)NCC(O)c1cc(O)cc(O)c1 (stereo unspecified) | -2% |
| Clc1ccc2c(c1)N=C(N1CCNCC1)c1ccccc1N2 | 23.2% (active) |

| SMILES | inhibition |
| --- | --- |
| O=[N+]([O-])c1ccc2c(c1)S(=O)(=O)C=C2 | 2% (active) |
| COC(=O)[C@H](NC(=O)c1cc(-c2ccccc2)nc2ccccc12)c1ccccc1 | 4.9% (active) |
| Nc1nc2c(ncn2COC(CO)CO)c(=O)[nH]1 | 0.2% (active) |
| CC1=C(/C=C/C(C)=C/C=C/C(C)=C/C(=O)Nc2ccc(O)cc2)C(C)(C)CCC1 | 1.8% (active) |
| c1ccc([C@H]2CN3CCSC3=N2)cc1 | -2.6% |
| CCN(CC)CCCC(C)Nc1c2ccc(Cl)cc2nc2ccc(OC)cc12 (stereo unspecified) | 0.7% (active) |
| O=C(O)C1=CCNCC1 | -1.6% |
| C[C@H]1c2cccc(O)c2C(O)=C2C(=O)[C@]3(O)C(O)=C(C(N)=O)C(=O)[C@@H](N(C)C)[C@@H]3[C@@H](O)[C@@H]21 | -1.5% |
| CN1CC(O)C(O)C(O)C1CO (stereo unspecified) | 3.8% (active) |
| CN1CCN(C2=Nc3ccccc3Oc3ccc(Cl)cc32)CC1 | 1.9% (active) |
| NC1CCN(c2cccc(Cl)n2)CC1 | -5.8% |
| O=c1cc(N2CCOCC2)oc2c(-c3ccccc3)cccc12 | -2.2% |
| CC(C)NCC(O)c1cc(O)cc(O)c1 (stereo unspecified) | -2.6% |
| C1COC(NC(C2CC2)C2CC2)=N1 | 0.6% (active) |
| NC(N)=NC(=O)c1nc(Cl)c(N)nc1N | -2.5% |
| COc1ccc2c(c1)CCC1C2CC[C@@]2(C)C1CC[C@@H]2NCCCCCCN1C(=O)C=CC1=O (stereo partly specified) | -7.4% |
| O=c1[nH]ccc2c(O)cccc12 | 4.1% (active) |
| O=[N+]([O-])c1cccc2cn[nH]c12 | -7.7% |
| CC(C)NC[C@H](O)c1ccc(O)c(O)c1 | 1.4% (active) |
| O=C(Nc1nc2ccccc2n1CCN1CCOCC1)c1cccc([N+](=O)[O-])c1 | 0.4% (active) |
